# CYP2C19 act: human CYP2C19 activators, primary screen, biochemical, luminescence; 96,000 tested, under 10 active; activation factor at 5 µM; recombinant CYP2C19, luciferin-H EGE luminescence; active compounds read high; 0 = fully inhibited enzyme, 1 = untreated enzyme;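 active means activation factor of at least 2 at 5 µM in the primary screen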
# CYP2C19 inh: blockers of cytochrome P450 2C19 activity – biochemical, luminescence, ADME assay, primary screen; inhibition, % at 5 µM; AID 778, 2007; CYP2C19 Supersomes, luciferin-H EGE luminescence, 30 min; P33261; 96,000 tested, 21% active;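 active means CYP2C19 inhibition above a set limit at 5 µM in the primary screen, cut at about 50% in these data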
# PLAP act: PLAP enzyme activators, biochemical, luminescence, HTS; Alkaline phosphatase, placental type (Homo sapiens), P05187; purified PLAP enzyme, luminescent substrate read-out; active compounds read high; activation fold at 20 µM; 96,000 tested, 1.2% active; AID 696, 2007; in the data active means activation fold above about 2
# Target sequence (P05187 whole entry, looked up): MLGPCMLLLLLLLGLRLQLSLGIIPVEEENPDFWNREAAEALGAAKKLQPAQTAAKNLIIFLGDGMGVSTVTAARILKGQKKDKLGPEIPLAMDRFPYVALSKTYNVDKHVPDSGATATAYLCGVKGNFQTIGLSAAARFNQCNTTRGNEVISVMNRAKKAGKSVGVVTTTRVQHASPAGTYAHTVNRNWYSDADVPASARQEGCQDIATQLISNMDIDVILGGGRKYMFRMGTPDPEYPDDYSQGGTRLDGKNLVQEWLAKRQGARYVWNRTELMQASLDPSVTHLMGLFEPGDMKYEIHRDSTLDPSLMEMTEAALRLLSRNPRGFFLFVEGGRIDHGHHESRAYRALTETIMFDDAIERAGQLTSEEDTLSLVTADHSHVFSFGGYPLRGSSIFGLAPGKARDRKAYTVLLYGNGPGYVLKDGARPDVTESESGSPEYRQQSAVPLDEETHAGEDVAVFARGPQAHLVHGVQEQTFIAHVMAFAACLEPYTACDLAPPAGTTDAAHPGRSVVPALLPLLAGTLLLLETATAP
# CYP2C9 inhib: blockers of cytochrome P450 2C9 activity – biochemical, luminescence, ADME assay, primary screen | CYP2C9 Supersomes, luciferin-H conversion | inhibition, % at 5 µM | P11712 | 96,000 tested, 20% active | AID 777, 2007;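 active means blocking of liver enzyme CYP2C9 beyond about 50% at 5 µM, limit read from the data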
# CYP2C9 act: human CYP2C9 activators, primary screen, biochemical, luminescence; activation factor at 5 µM; 96,000 tested, 1.4% active; Cytochrome P450 2C9 (Homo sapiens), P11712; recombinant CYP2C9, luciferin-H conversion; active compounds read high; factor 1 = untreated enzyme, 0 = blocked;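 active means activation factor of 2 or more for CYP2C9 at a 5 µM dose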
# Numbers stand for hits; - = inactive. Most compounds without a hit are left out; they make up all but 31% or so of the library.
SMILES,CYP2C19 act,CYP2C19 inh,PLAP act,CYP2C9 inhib,CYP2C9 act
COc1ccc(Cc2nnc(SCc3nc4ccccc4c(=O)[nH]3)n2C)cc1,-,-,-,61.8,-
Cc1csc(=NC(=O)c2ccccc2)n1Cc1ccco1,-,72.2,-,-,-
COc1cccc(NC(=O)COC(=O)c2c3c(nc4ccccc24)CCC(C)C3)c1 (stereo not drawn),-,-,-,56.1,-
COc1ccc(NC(=O)CC2C(=O)N(c3ccc(OC)cc3)C(=O)N2C(C)C)cc1 (stereo not drawn),-,55.8,-,-,-
O=C(CCc1ccc(S(=O)(=O)N2CCOCC2)cc1)Nc1cc(Cl)ccc1N1CCOCC1,-,-,-,-,-
CC(=O)/C(=C\Nc1ccc(OCc2ccccc2)cc1)c1ccccc1,-,-,-,85.0,-
Cc1[nH]c2ccccc2c1C(=O)Cn1c(=O)oc2ccccc21,-,62.3,-,57.9,-
CCOC(=O)N1CCN(c2ccc3nnnn3n2)CC1,-,56,-,-,-
COc1ccc(/C=N/NC(=O)CCc2c(C)n[nH]c2C)cc1OC,-,-,-,-,-
Cn1nc(C(F)(F)F)c(C#N)c1N1CCN(c2ccccc2)CC1,-,69.4,-,71.7,-
O=C(Nc1ccccc1C(=O)N/N=C/c1ccco1)c1ccccc1Cl,-,-,-,-,-
Oc1ccccc1-c1nc(NCc2ccco2)c2ccccc2n1,-,-,-,-,-
O=C(CSc1ccc2ccccc2c1)Nn1cnnc1,-,88,-,90,-
Cc1cc(C)c(C)c(/C=C(/C#N)C(N)=S)c1C,-,-,-,65,-
NC(=O)C(c1cccc(Cl)c1)c1ncc(C(F)(F)F)cc1Cl (stereo not drawn),-,-,-,-,-
CCNS(=O)(=O)c1ccc(NC(=O)Cc2ccc(F)cc2)cc1,-,-,-,-,-
Cc1ccc(S(=O)(=O)N(C)c2ccc(C(=O)N3CCCCC3)cc2)cc1,-,55,2.1,74,-
Cc1ccc(C(=O)NC(=S)Nc2ccc(S(=O)(=O)N3CCN(C)CC3)cc2)cc1,-,-,-,-,-
COc1cc2c(cc1OC)C(c1ccc(N(C)C)cc1)CC(=O)N2 (stereo not drawn),-,-,-,-,-
CCOc1ccc(OCCN2C(=O)NC(Cc3c[nH]c4ccccc34)C2=O)cc1 (stereo not drawn),-,68.1,-,79.5,-
COc1cccc(C2CC(=O)Nc3cc4c(cc32)OCCO4)c1OC(C)C (stereo not drawn),-,-,-,63,-
Cc1ccc(OCC(=O)N2CCCCC2)c(Br)c1,-,85,-,-,-
CC1CCCN(C(=O)C(Cc2ccccc2)n2cccc2)C1 (stereo not drawn),-,67.0,-,-,-
Cc1nonc1NC(=O)CSc1ccc(-c2ccccc2)nn1,-,-,-,63.6,-
CCOC(=O)c1[nH]c2ccccc2c1NC(=O)NC1CCCCC1,-,-,-,55.0,-
SMILES,CYP2C19 act,CYP2C19 inh,PLAP act,CYP2C9 inhib,CYP2C9 act
O=C(O)c1ccc2c(c1)C(c1ccccc1)OC2=O (stereo not drawn),-,-,-,-,-
CC(C)(C)n1nnnc1CN1CCSCC1,-,-,-,-,-
COC(=O)COc1ccc(S(=O)(=O)NCc2cccnc2)cc1,-,-,-,-,-
CCN(Cc1ccccc1)C(=O)c1ccccc1C,-,56,-,-,-
O=C1CC(c2ccccc2)CC(O)=C1C=NCCN1CCN(C(=S)Nc2cccc(Cl)c2)CC1 (stereo not drawn),-,72,-,-,-
COc1cc(C2Nc3ccc4ncccc4c3C3=C2C(=O)CC(C)(C)C3)cc(OC)c1O (stereo not drawn),-,63,-,76,-
C=CCn1c(SCc2cc(=O)n3ccsc3n2)nc2sc(C)c(C)c2c1=O,-,-,-,-,-
C=CCc1c(C)nc2c(C(=O)O)cnn2c1C,-,-,-,-,-
CCn1c(=O)n(CC(=O)NC2CCCC(C)C2C)c(=O)c2ccccc21 (stereo not drawn),-,-,-,-,-
CC(=O)Nc1ccc(/C(C)=N/NS(=O)(=O)c2ccc(C)cc2)cc1,-,-,-,71,-
O=C(COC(=O)CCN1C(=O)c2ccccc2C1=O)Nc1ccc(S(=O)(=O)N2CCCC2)cc1,-,54.4,-,96.1,-
COc1ccc(C2C(C(=O)NCc3ccco3)CCC(=O)N2c2ccc(OC)cc2)cc1 (stereo not drawn),-,-,-,-,-
O=C(NC1CCCCCCC1)NC1CCCCC1,-,-,-,-,-
N=c1sccn1CC(=O)Nc1ccccc1-c1ccccc1,-,-,-,-,-
COC(=O)c1ccccc1NC(=S)NC(=O)c1ccccc1,-,56.1,-,-,-
O=C(c1ccccn1)N(Cc1cc2ccccc2[nH]c1=O)C1CCCCC1,-,-,-,-,-
CCCCOC(=O)c1ccc(NC(C)=O)cc1,-,-,-,-,-
Cc1c(CNC(=O)c2cnn3c2NC(c2ccccc2)CC3C(F)(F)F)cnn1C (stereo not drawn),-,-,-,-,-
O=C(CSc1nc(-c2ccccc2)c(-c2ccccc2)[nH]1)Nc1nccs1,-,-,-,-,-
CCOc1ccc(Cn2c(=O)oc3ccc(C)cc32)cc1OC,-,64,-,-,-
NC(=O)CCCCC(=O)OCCCc1cccs1,-,-,-,-,-
O=C(c1ccc(NS(=O)(=O)c2ccccc2)cc1)N1CCCC1,-,76.4,-,92.8,-
CC1(c2cc([N+](=O)[O-])cc([N+](=O)[O-])c2)CC(C)(C)N(C(=O)c2ccccc2)c2ccccc21 (stereo not drawn),-,-,-,-,-
CCOCCCNC(=O)C1CCC(CNS(=O)(=O)c2ccc(Cl)cc2)CC1 (stereo not drawn),-,-,-,-,-
CC(C)(C)OC(=O)N1CCOCCOCCN(C(=O)OC(C)(C)C)CCOCCOCC1,-,-,-,-,-
SMILES,CYP2C19 act,CYP2C19 inh,PLAP act,CYP2C9 inhib,CYP2C9 act
CCCOc1ccc(N2CC(C(=O)Nc3ncccc3C)CC2=O)cc1 (stereo not drawn),-,-,-,69,-
COc1cccc(N2CCN(c3ccc(S(=O)(=O)N4CCCC4)cc3)CC2)c1,-,-,-,-,-
O=C(CC(c1ccccc1)c1ccccc1O)NCCN1CCOCC1 (stereo not drawn),-,54,-,-,-
COc1ccccc1N(CC(=O)N/N=C/c1ccc(OCC(=O)NCc2ccco2)cc1)S(=O)(=O)c1ccc(C)cc1,-,89,2,96,-
O=C(CSc1nnc(-c2ccccc2)o1)c1nnc(-c2ccccc2)o1,-,-,-,74,-
COc1ccc(OC)c(N=c2ssnc2Cl)c1,-,64,-,94,-
CCOc1ccc(N2C(=O)CC(N3CC(C)OC(C)C3)C2=O)cc1 (stereo not drawn),-,-,-,-,-
N#Cc1ccc(COC(=O)c2ccc3c(=O)[nH]c(CN4CCOCC4)nc3c2)cc1,-,-,-,-,-

# Screening data from PubChem BioAssay.
